Reference: PubChem BioAssay (NCATS)
Results filed as inconclusive are left out. Values without a mark were called inactive. Calls follow the shape of the full dose curve.

test: Cell Viability - SK-N-SH (AID 435); details: SK-N-SH neuroblastoma cell viability qHTS;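 also: compound exposure lasted 40 h at 37 °C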
Source text: NIH Chemical Genomics Center [NCGC]
NIH Molecular Libraries Screening Centers Network [MLSCN]
National Institutes of Environmental Health Sciences [NIEHS]
National Toxicology Program [NTP]
We have developed a 1536-well cell-based assay for quantitative high throughput screening (qHTS) against a number of cell lines to determine in vitro cytotoxicity of small molecules. This particular assay uses the SK-N-SH cell line which is derived from human neuroblastoma.
NCGC Assay Protocol Summary:
The CellTiter-Glo luminescent cell viability assay (Promega) is a homogeneous method to measure the number of viable cells in culture. The end point readout of this assay is based on quantitation of intracellular ATP, an indicator of metabolic activity, using the luciferase reaction. Luciferase catalyzes the oxidation of beetle Luciferin to oxyluciferin and light in the presence of ATP. The luminescent signal is proportional to amount of ATP present.
Using the CellTiter-Glo luminescent cell viability assay, the amount of cellular ATP was measured in the SK-N-SH cell line with complete culture medium following compound treatment for 40 hours. The assay was performed in opaque white Kalypsys 1536-well plates. In the screen, tamoxifen and doxorubicin were used as positive controls. Library compounds were measured for their ability to cause acute toxicity in the cell line, as reflected by a decrease in intracellular ATP levels, in a concentration-dependent manner. Data were normalized to the controls for basal activity (DMSO only) and 100% inhibition (100 uM tamoxifen). AC50 values were determined from concentration-response data modeled with the standard Hill equation.
qHTS protocol fo CellTiter Glo SK-N-SH cellular assay
[Step] [Parameter] [Value] [Description]
1. Reagent; 5 uL; 1500 SK-N-SH cells/well
2. Time; 5 hr; 37 °C incubation
4. Controls; 23 nL; Tamoxifen 0.34 uM to 100 uM & Doxorubicin 0.02 nM to 100 uM
5. Time; 40 hr; 37 °C incubation
6. Reagent; 5 uL; CellTiter Glo reagent
7. Time; 20 min; Room Temperature
8. Detection; Luminescence; Viewlux plate reader
Keywords: cell viability, cytotoxicity, SK-N-SH cell line, luminescence, NTPHTS, NTPHTS_NCGC, NIEHS, EPA, DSSTox, MLSMR, MLSCN, NIH Roadmap, qHTS, NCGC
Potency is read from the fitted curve at half-maximal effect.

Compound	Potency [µM]
NC(=O)NC(N)=O	> 92
C=C(C)OC(C)=O	> 92
C=CCOC(=O)CCCCCCCC	> 92
C=C(C)C(=O)OCC(C)O (stereo not given)	> 92
O=C1CCC(=O)O1	> 92
Oc1cccc(Nc2ccccc2)c1	> 92
CCC(C)O (stereo not given)	> 92
CC(C)(C)OC=O	> 92
NC(=O)c1ccccc1[N+](=O)[O-]	> 92
c1ccc2c(c1)Oc1ccccc1S2	> 92
CC(C)(C)OCC1CO1 (stereo not given)	> 92
NC(N)=S	> 92
Cc1ccc(S(=O)(=O)NC2CCCCC2)cc1	> 92
CC(C)c1ccccc1	> 92
C=CC(=O)NC(C)C	> 92
CCCCN(CCO)CCCC	> 92
Cc1ccccc1C=O	> 92
CC=C(Cl)Cl	> 92
Cc1ccc(C)c(O)c1	> 92
COC(=O)c1ccccc1	> 92

Compound	Potency [µM]
O=[N+]([O-])c1cccc(Cl)c1	> 92
CC(=O)c1cccc([N+](=O)[O-])c1	> 92
CCCCCCCCCCCCC1CO1 (stereo not given)	> 92
CN(C)c1cccc(O)c1	> 92
C=CC(=O)OCCCC	> 92
CCCCCO	> 92
COc1ccc(N)c(OC)c1	> 92
CCCCCCC(=O)O	> 92
CCCC=O	> 92
c1ccsc1	> 92
CC(=O)OCCC(C)C	> 92
Cc1cc(C)cc(O)c1	> 92
O=C(O)c1c(Cl)cccc1Cl	> 92
O=C(O)c1ccccc1[N+](=O)[O-]	> 92
Cc1ccc(N(C)C)cc1	> 92
Cc1c(N)cccc1N	> 92
O=C(O)CCSSCCC(=O)O	> 92
O=Cc1ccc(Cl)cc1	> 92
CCC1CO1 (stereo not given)	> 92
O=C1OC(=O)c2c(Br)c(Br)c(Br)c(Br)c21	> 92
